Reference: the supplement of paper PMC3545927
The other results are listed elsewhere or left out. The true hit rate is not given.

Target: furin, P09958
Test: furin cleavage Z-score vs untreated control; higher = more cleavage, active = 3.5 or more, inactive = 1 or less, 8 variable residues between constant flanks
Protocol: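 Multiplexed peptide-cDNA fusion cleavage assay. 8-mer variable peptides flanked by constant Cys-Ala (N-term) and Ala-Gly-Asn-Ala-Ser-Ala-Ser-Ala (C-term) and conjugated to a cDNA oligonucleotide were bead-immobilised via the N-terminus. They were treated with purified furin at a 1:10 enzyme:substrate ratio in 50 mM HEPES pH 7.5, 1 mM CaCl2, 100 mM NaCl for 7.5, 15 or 30 min. Released cDNA was counted by next-generation sequencing, and log counts versus no-furin controls were lowess-adjusted and converted to robust Z-scores.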

Chain of furin, P09958 (P09958 whole entry): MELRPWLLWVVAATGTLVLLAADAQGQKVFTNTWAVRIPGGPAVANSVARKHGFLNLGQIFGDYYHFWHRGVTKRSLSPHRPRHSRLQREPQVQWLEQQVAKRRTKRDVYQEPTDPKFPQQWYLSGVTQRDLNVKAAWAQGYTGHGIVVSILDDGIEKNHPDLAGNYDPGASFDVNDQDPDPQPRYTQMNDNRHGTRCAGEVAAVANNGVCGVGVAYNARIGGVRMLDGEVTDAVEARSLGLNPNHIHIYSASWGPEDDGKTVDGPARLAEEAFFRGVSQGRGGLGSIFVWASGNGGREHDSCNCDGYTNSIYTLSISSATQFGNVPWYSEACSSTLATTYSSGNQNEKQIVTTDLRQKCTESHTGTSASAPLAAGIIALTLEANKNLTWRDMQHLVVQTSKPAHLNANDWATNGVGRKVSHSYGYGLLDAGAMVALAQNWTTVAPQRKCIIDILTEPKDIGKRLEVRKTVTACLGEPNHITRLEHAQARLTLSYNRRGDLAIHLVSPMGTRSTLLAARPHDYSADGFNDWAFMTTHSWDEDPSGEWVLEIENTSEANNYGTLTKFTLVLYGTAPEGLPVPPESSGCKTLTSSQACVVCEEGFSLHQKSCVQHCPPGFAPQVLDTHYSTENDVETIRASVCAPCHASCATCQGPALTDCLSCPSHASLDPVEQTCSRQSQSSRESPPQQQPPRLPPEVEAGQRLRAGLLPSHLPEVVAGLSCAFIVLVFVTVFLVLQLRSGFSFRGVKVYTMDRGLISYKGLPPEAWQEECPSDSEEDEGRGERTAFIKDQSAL

Row | Sequence | furin cleavage Z-score (7.5 min) | furin cleavage Z-score (15 min) | furin cleavage Z-score (30 min)
1 | CAIKGGRHLIAGNASASA [HC853] | -0.712 (inactive) | -0.368 (inactive) | 0.443 (inactive)
2 | CADGEVVTSTAGNASASA [HC2296] | 0.392 (inactive) | 0.826 (inactive) | -0.278 (inactive)
3 | CAVRLRAYMNAGNASASA [HC929] | 0.615 (inactive) | -1.18 (inactive) | 1.3
4 | CAYKVLVLNPAGNASASA [HC785] | 1.85 | -0.276 (inactive) | -1.39 (inactive)
5 | CARSKRYVHLAGNASASA [FS-2381] | 2.83 | 5.52 (active) | 7.4 (active)
6 | CARSKRPSTDAGNASASA [FS-2606] | -0.273 (inactive) | 0.303 (inactive) | 0.307 (inactive)
7 | CARSKRDYTPAGNASASA [FS-1928] | 6.07 (active) | 5.96 (active) | 6.83 (active)
8 | CARSKRDPDLAGNASASA [FS-2087] | -0.408 (inactive) | 0.763 (inactive) | 0.503 (inactive)
9 | CARSKRDSTYAGNASASA [FS-3169] | 6.51 (active) | 7.64 (active) | 7.09 (active)
10 | CARSKRRWAPAGNASASA [FS-2307] | 0.891 (inactive) | 0.79 (inactive) | 2.12
11 | CARSKRDEKLAGNASASA [FS-2810] | 3.32 | 5.67 (active) | 5.15 (active)
12 | CARSKKPKGLAGNASASA [FS-3082] | 0.217 (inactive) | -0.722 (inactive) | -1.55 (inactive)
13 | CARSGRDSGYAGNASASA [FS-2303] | -0.464 (inactive) | -0.846 (inactive) | -1.58 (inactive)
14 | CAKALGLLQTAGNASASA [HC1026] | -0.0968 (inactive) | 0.32 (inactive) | -1.95 (inactive)
15 | CAEQGMMLAEAGNASASA [HC1020] | 0.411 (inactive) | 0.355 (inactive) | -0.0666 (inactive)
16 | CAGLLRFCALAGNASASA [HC619] | -0.221 (inactive) | -0.963 (inactive) | 0.576 (inactive)
17 | CARNQRDAWIAGNASASA [FS-2731] | -0.28 (inactive) | -0.224 (inactive) | -0.1 (inactive)
18 | CAVVCCSLSYAGNASASA [HC2045] | 0.285 (inactive) | 2.15 | 0.578 (inactive)
19 | CARPWKSVSEAGNASASA [FS-2060] | -0.467 (inactive) | 0.327 (inactive) | 1.73
20 | CARTKRFLSYAGNASASA [FS-2826] | 4.24 (active) | 5.3 (active) | 6.61 (active)
21 | CARIPREVSEAGNASASA [FS-2031] | 7.41 (active) | 8.89 (active) | 7.69 (active)
22 | CARGARLVSEAGNASASA [FS-1708] | 0.305 (inactive) | -0.752 (inactive) | 0.671 (inactive)
23 | CARTKRNAKIAGNASASA [FS-2384] | 8.15 (active) | 8.32 (active) | 7.88 (active)
24 | CARTKRFVSEAGNASASA [FS-3106] | 7.52 (active) | 9.36 (active) | 7.54 (active)

Row | Sequence | furin cleavage Z-score (7.5 min) | furin cleavage Z-score (15 min) | furin cleavage Z-score (30 min)
25 | CARTKRKPSIAGNASASA [FS-2612] | 0.358 (inactive) | -0.0194 (inactive) | 0.82 (inactive)
26 | CARGLDVSVIAGNASASA [HC870] | 1.35 | -0.274 (inactive) | -0.641 (inactive)
27 | CAAPGERPSGAGNASASA [HC912] | -0.474 (inactive) | 0.136 (inactive) | -0.967 (inactive)
28 | CANLVYSTTSAGNASASA [HC1388] | 1.17 | -0.567 (inactive) | 1.86
29 | CATTPCSFSWAGNASASA [HC1887] | -1.16 (inactive) | -1.65 (inactive) | 0.982 (inactive)
30 | CAKVPAAYAAAGNASASA [HC780] | 0.0632 (inactive) | -0.0412 (inactive) | -3.37 (inactive)
31 | CARARRTTIYAGNASASA [FS-3151] | -0.153 (inactive) | 1.46 | 4.35 (active)
32 | CARARRDDPHAGNASASA [FS-2888] | 5.71 (active) | 7.99 (active) | 5.78 (active)
33 | CALTKRLKRHAGNASASA [FS-689] | 12.6 (active) | 12.3 (active) | 9.95 (active)
34 | CARARRTLGHAGNASASA [FS-1684] | 6.43 (active) | 8.11 (active) | 7.53 (active)
35 | CAYTTGPCTPAGNASASA [HC1193] | -1.22 (inactive) | 0.109 (inactive) | -1.36 (inactive)
36 | CALSPGALVVAGNASASA [HC1104] | -0.255 (inactive) | 1.25 | 0.572 (inactive)
37 | CAVVCNSMSYAGNASASA [HC98] | -1.2 (inactive) | 0.223 (inactive) | -0.488 (inactive)
38 | CAEGVFTGLTAGNASASA [HC940] | -0.801 (inactive) | 0.108 (inactive) | -0.239 (inactive)
39 | CAEGVTSTWVAGNASASA [HC2176] | 0.155 (inactive) | -0.512 (inactive) | 0.24 (inactive)
40 | CAGPVIQMYTAGNASASA [HC708] | -1.34 (inactive) | -0.0874 (inactive) | 0.0794 (inactive)
41 | CAEAKRGSSSAGNASASA [FS-2476] | -2.29 (inactive) | -0.0771 (inactive) | 0.074 (inactive)
42 | CARARRTKRHAGNASASA [FS-1255] | 11.2 (active) | 11.8 (active) | 8.26 (active)
43 | CARSQPRGRRAGNASASA [HC188] | 4.16 (active) | 5.3 (active) | 4.87 (active)
44 | CARKQRKKKAAGNASASA [FS-1262] | 0.332 (inactive) | 1.6 | 1.96
45 | CAFSQRRKRRAGNASASA [FS-775] | 6.61 (active) | 5.92 (active) | 6.42 (active)
46 | CARSQRRKKAAGNASASA [FS-865] | 4.39 (active) | 4.99 (active) | 5.15 (active)
47 | CALRKRRKRKAGNASASA [FS-1030] | 10.7 (active) | 11.4 (active) | 9.12 (active)
